# Compound activity deposited in PubChem by several laboratories.
# hDAT+cocaine: changed human dopamine transporter uptake under cocaine IC80. LLC-PK1 hDAT cells, [14C]-dopamine uptake with cocaine IC80; actives deviate in either direction. 1.3% of 110,000 active. B-score at 10 µM;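 active = Z score or B-score, a plate-position-corrected score, falls beyond the plate's 99.7% confidence bounds, in either direction; inactive = both scores lie inside the 99.7% bounds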
# Cav32 inh: blocks human Cav3.2 T-type calcium channel; O95180; Cav3.2-expressing cells, Fluo-4 calcium fluorescence FDSS; stronger effect = lower value; B-score at 10 µM; 4% of 100,000 active; AID 449739;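 active = single-dose well whose peak fluorescence ratio is a statistical outlier from its plate by either plate-standardised score or position-corrected B-score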
# D1 allo mod: D1 dopamine receptor (human) allosteric modulation | P21728 | 5.9% of 58,000 active | HEK293 D1, CRE-luciferase, dopamine EC30 potentiation; actives deviate in either direction | B-score at 10 µM;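 active = luminescence count or its row- and column-corrected plate score outside the 99.7% band of the plate's sample wells, on either side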
# Target sequence (P21728 whole entry, looked up): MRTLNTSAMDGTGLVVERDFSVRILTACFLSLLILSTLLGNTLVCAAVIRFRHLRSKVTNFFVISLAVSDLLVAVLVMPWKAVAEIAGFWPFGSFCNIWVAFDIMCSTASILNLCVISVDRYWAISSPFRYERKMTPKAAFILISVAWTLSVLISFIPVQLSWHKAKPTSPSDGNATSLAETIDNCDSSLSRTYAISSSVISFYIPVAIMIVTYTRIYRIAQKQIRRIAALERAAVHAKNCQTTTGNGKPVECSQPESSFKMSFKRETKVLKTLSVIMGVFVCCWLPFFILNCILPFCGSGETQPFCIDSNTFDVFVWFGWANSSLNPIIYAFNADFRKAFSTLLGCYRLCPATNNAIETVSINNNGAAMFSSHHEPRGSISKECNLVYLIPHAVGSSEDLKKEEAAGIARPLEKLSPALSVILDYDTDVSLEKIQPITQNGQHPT
# PLAP activator: activates human placental alkaline phosphatase. P05187. purified PLAP enzyme, luminescent substrate read-out; stronger effect = higher value. activation fold at 20 µM. 1.2% of 96,000 active. AID 696; in the data active = activation fold above about 2
# PostGolgi ctrl: growth of the yeast control strain, post-Golgi counter-screen | AID 738 | efflux-deficient yeast background strain, growth absorbance A615, 16 h | 5% of 98,000 active | inhibition, % at 10 µM
# PostGolgi yeast: growth inhibition of a yeast mutant, post-Golgi transport screen. AID 739. inhibition, % at 10 µM. 0.9% of 98,000 active. post-Golgi transport phenotypic cell assay;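 note: yeast cells grown in 1536-well plates; yeast grown about 18 h at 30C before absorbance read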
# Hits are given with their value; - = inactive; . = no result given. In the library only some 12% were active in any assay of this set; here they are far more common. Cut-off read from the data, not from the text of the source, unless noted: active = inhibition above about 30%; inactive = the rest.
SMILES,hDAT+cocaine,Cav32 inh,D1 allo mod,PLAP activator,PostGolgi ctrl,PostGolgi yeast
CC(=O)NS(=O)(=O)c1ccc(NC(=O)c2ccc(Br)o2)cc1,-8.4,-,.,-,-,-
CS(=O)(=O)N(CC(=O)Nc1cccc(F)c1)Cc1ccccc1,-,-,-,-,-,-
Cc1nn(CCC#N)c(NC(=O)c2ccc(Cl)cc2)c1P(=O)(Nc1ccc([N+](=O)[O-])cc1)N1CCOCC1 (stereo not drawn),-5.6,-,.,-,-,-
O=C(Nc1nnc(-c2ccc3c(c2)CCCC3)o1)c1ccccc1,-,-5.59,.,-,-,100.0
COc1ccc2nc(N3CCC(C)CC3)c(C#N)cc2c1,-,-,-,-,-,-
Clc1cccc2sc(-c3nnc(-c4ccccc4)o3)c(Cl)c12,-,-,.,.,.,.
CC(=O)c1c(C)[nH]c(C(=O)OCC(=O)N2CCN(S(=O)(=O)c3ccc(C)cc3C)CC2)c1C,-,-,.,2,-,-
Cc1oc(-c2ccc3c(c2)OCCO3)cc1C(=O)NC(CCC(=O)O)C(=O)O (stereo not drawn),-,-,-,-,-,-
Cc1nn2c(CN(C(=O)c3ccco3)c3ccccc3)nnc2c2ccccc12,.,.,-,.,.,.
CCOc1cc(C2/C(=C(/O)c3ccc(OC(C)C)cc3)C(=O)C(=O)N2CCCOC)ccc1O (stereo not drawn),-,-,-,-,-,-
COC(=O)Nc1ccc(S(=O)(=O)Nc2ccc(C)cc2)cc1,-,-,.,-,37,39
Cc1ccccc1CN(c1ccc(C(=O)N2CCCC2)cc1)S(C)(=O)=O,-,-,-,-,-,-
CC(C)CCn1c(=S)[nH]c2ncccc2c1=O,.,.,.,-,-,-
CCOC(=O)C(CCC#N)(CCC#N)C(=O)OCC,-,-,-,-,-,-
Cc1ccccc1OCC(=O)NCCN1CCCC1,-,-,-,-,35,-
O=C(c1ccco1)N(CC1CCCO1)c1nc(-c2ccccc2)cs1 (stereo not drawn),-,-3.1,-,-,-,-
O=S(=O)(CC(CN1CCCC1)N1CCCC1)c1ccc2ccccc2c1 (stereo not drawn),-,-,-,.,.,.
Cc1ccc(S(=O)(=O)Cc2ccc(C(=O)NCc3ccc4c(c3)OCO4)o2)cc1,-,-,-,-,34,-
CCn1c2ccccc2c2cc(NC(=O)CSc3nnc(-c4ccccc4)o3)ccc21,-,-,.,-,-,-
CC(=O)c1ccc(-n2nnnc2SCC(=O)Nc2cccc(NC(=O)c3ccco3)c2)cc1,-,-,.,-,-,-
CC(C)Sc1nnc([C@H](Cc2c[nH]c3ccccc23)NC(=O)OC(C)(C)C)o1,-,-4.1,.,-,-,-
Cc1ccc(-c2nc(CS(=O)CC(=O)NCc3ccc(Cl)cc3)c(C)o2)cc1 (stereo not drawn),-,-6,-,-,-,-
CC(C)NC(=O)c1cc(=O)n(C)c(=O)n1C,-,-,-,-,-,-
O=C(Nc1cccc(F)c1)N1CCN(C/C=C/c2ccccc2)CC1,2.2,-,.,-,-,-
O=C(O)c1cc(Cl)c2ccccc2c1O,-,-6.71,-,-,-,-
SMILES,hDAT+cocaine,Cav32 inh,D1 allo mod,PLAP activator,PostGolgi ctrl,PostGolgi yeast
Clc1ccc(Sc2ccc(/C=N/n3cnnc3)o2)cc1,-,-,.,-,-,-
Cc1nc2sc3c(c2c2nc(-c4ccco4)nn12)CC(C)(C)OC3,.,.,-,.,.,.
COc1ccc(-n2c(SCCC#N)nnc2-c2cc(Cl)ccc2OC)cc1Cl,-,-4.3,-,.,-,-
COc1ccc(C(=O)N2CCN(c3nc4cc(C)ccc4cc3C#N)CC2)c(OC)c1,-,-,-,-,-,-
COc1ccc(OCC(=O)N2CCN(C(=O)COc3ccc(Br)cc3)CC2)cc1,-,-,-,-,41,-
CCN(CC)c1ccc(-c2nc3cnccc3n2C)cc1,-,-,-,-,-,37.6
C=CCOc1c(Br)cc(CNc2ccc(NC(=O)C(C)C)c(OC)c2)cc1OC,-,-3.8,.,-,-,-
CCCCOc1ccc(-c2ncc(Cl)cn2)cc1,-,-,-,-,-,-
Cc1cccc(C)c1NC(=S)NNc1ncc(C(F)(F)F)cc1Cl,-,-,.,2.1,-,-
CC(=O)SCC(Cc1ccccc1)C(=O)NCC(=O)OCc1ccccc1 (stereo not drawn),-,-5.2,.,.,.,.
COC(=O)/C(=C\C(=O)c1ccccc1)Nc1cccc(C(F)(F)F)c1,-,-,.,-,-,-
CCOc1ccc(S(=O)(=O)Nc2nc3ccccc3nc2N2CCN(C)CC2)cc1,-,-,-,-,-,-
COc1ccc(Nc2ncnc3nc[nH]c23)cc1OC,-,.,.,2,-,-
O=S(=O)(Cc1ccccc1)N1CCc2ccccc21,-,-,-,-,-,-
N#Cc1c(SCc2ccccc2)nc(N2CCOCC2)c2c1CCCC2,-,-5.4,-,-,-,-
COc1ccccc1C(c1nnnn1C(C)(C)C)N1CCN(Cc2ccncc2)CC1 (stereo not drawn),-,.,-,-,-,-
CCOC(=O)c1c(-c2ccc(C)o2)csc1N,-,-,-,-,-,-
COc1ccc(C)cc1Cn1c(S(C)(=O)=O)nc2ccccc21,-,-,-,-,-,-
COc1ccc(Br)cc1C(=O)Nc1cccc(NC(=O)c2ccco2)c1,-,-,-,-,49,-
COC(=O)c1ccccc1NC(=O)Cn1cnc2ccc(S(=O)(=O)N3CCC(C)CC3)cc2c1=O,-,-,.,-,-,-
Cc1oc(-c2cccc(Cl)c2)nc1CN1CCCC(C(=O)NCCCN2CCOCC2)C1 (stereo not drawn),.,.,-,-,-,-
COC(=O)CSc1nc2ccc(NC(=O)CSc3nnnn3Cc3ccccc3)cc2s1,-,-,-,-,36,-
CC(C)CCNC(=O)C(NS(=O)(=O)c1ccc2c(c1)c(=O)n(C)c(=O)n2C)c1ccccc1 (stereo not drawn),.,.,.,-,-,-
CCN1CCN(Cc2c(OC)ccc3ccccc23)CC1,-,-,-3.6,-,-,-
COc1ccc(CCNC(=O)c2cc(-c3cc(C)ccc3O)n[nH]2)cc1OC,-,-,.,2.9,-,-
SMILES,hDAT+cocaine,Cav32 inh,D1 allo mod,PLAP activator,PostGolgi ctrl,PostGolgi yeast
Cc1cc(C)c(S(=O)(=O)N(CC(=O)NCc2cccnc2)C2CCCCC2)c(C)c1,-,-,-,2.3,-,-
O=C(CN1CCN(c2ncc(C(F)(F)F)cc2Cl)CC1)NC(=O)NCc1ccccc1,-,-,-,-,-,-
c1nc(NCCN2CCOCC2)c2sc3nc(N4CCOCC4)c4c(c3c2n1)CCC4,.,.,6.8,-,.,.
CC1(C)CC(=O)C2=C(C1)Nc1ccccc1N=C2,-,-,.,.,-,-
Cc1ccc(-c2noc(CSc3nnc(Cc4ccccc4)n3-c3cccc(C)c3)n2)cc1,-,-,.,-,-,-
O=C1CC(=C2c3ccccc3-c3ccccc32)C(=O)N1CCCCN1CCN(c2ccccc2)CC1,-,-,.,.,.,.
